Pf growth 48h = inhibits P. falciparum growth in the first generation, 48 h; P. falciparum luciferase growth in erythrocytes, 48 h; Potency, µM (titrated, usually from 28.7 µM), for the others: at the highest dose activity change, negative = inhibition, hits mostly inhibitors; 5.9% of 310,000 active; also: potency is read from the fitted curve at half-maximal effect
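Parasite viability was followed by luminescence of a genomically integrated firefly luciferase. Cultures held 0.1% parasitemia at 2% hematocrit (final), incubated under 5% CO2 at 37 C.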
FBPA Giardia inh = Giardia lamblia aldolase inhibition; A8B2U2; purified Giardia FBPA; Potency, µM (doses to about 59.6 µM), for inactives: at the top dose activity, negative = inhibition, usual class: inhibitors; 0.71% of 290,000 active; AID 2451; also: potency is read from the fitted curve at half-maximal effect; nearly all actives have a fitted effect of over 55% in size
Target sequence (A8B2U2 whole entry, looked up): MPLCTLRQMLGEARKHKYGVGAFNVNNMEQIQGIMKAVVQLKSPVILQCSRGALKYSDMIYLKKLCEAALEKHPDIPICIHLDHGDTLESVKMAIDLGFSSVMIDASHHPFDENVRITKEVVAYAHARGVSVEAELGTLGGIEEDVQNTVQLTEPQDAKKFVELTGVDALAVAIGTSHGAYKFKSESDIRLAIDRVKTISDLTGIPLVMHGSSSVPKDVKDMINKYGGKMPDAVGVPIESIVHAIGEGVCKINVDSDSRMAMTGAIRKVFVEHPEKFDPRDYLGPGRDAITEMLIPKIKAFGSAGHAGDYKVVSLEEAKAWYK
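Giardia FBPA (40 nM reagent) was preincubated 10 min at RT with compound (up to 57.5 uM final), then substrate plus GAPDH/TPI/NAD/arsenate coupling system with diaphorase/resazurin was added; resorufin fluorescence (525/598 nm) was read after 20 min.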
Pf growth 96h = P. falciparum growth inhibition at 96 hour, primary screen for plastid delayed-death inhibitors. P. falciparum luciferase reporter growth, 96 h. Potency, µM (highest dose often 28.7 µM), for inactives: at the top dose activity change, negative = inhibition, actives largely listed as inhibitors. 6.9% of 320,000 active; also: potency is read from the fitted curve at half-maximal effect
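Parasite growth measured via integrated firefly luciferase reporter in P. falciparum. Infected erythrocytes at 2% hematocrit, 0.05% parasitemia final were treated 96 hours at 37 C under 5% CO2, and luminescence was read.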
HCMV inh = inhibitors of human cytomegalovirus | HFF cells, HCMV-luciferase reporter, 72 h; stronger effect = lower value | activity change, negative = inhibition, % at 57.5 µM | 4.5% of 410,000 active | AID 1259415; in the data active = activity change below about -60%; inconclusive = no clear call, values can overlap the other calls; inactive = above about -39%
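Steps: HFFs plated, 16 h 37C; compounds added; HCMV-luciferase added to MOI 1 PFU/cell; 72 h 37C; OneGlo reagent, 5 min room temperature; luminescence read, normalized to controls.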
Sm TGR block = inhibitors of Schistosoma mansoni thioredoxin glutathione reductase; purified TGR, DTNB reduction, TNB absorbance 405 nm; Potency, µM (doses to about 114 µM), without a hit: at the highest dose activity change, negative = inhibition, hits mostly inhibitors; Q962Y6; 3% of 360,000 active; also: potency is read from the fitted curve at half-maximal effect; nearly all actives have a fitted effect of over 60% in size
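Kinetic colorimetric format: TGR-catalysed, NADPH-driven DTNB reduction monitored via TNB absorbance. Enzyme dispensed at 20 nM; compound exposure 15 min at room temperature before reaction start.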
Starred values were filed as active, the others as inactive; ? = inconclusive; . = not tested or not shown; ! = a repeat was not active. Rows were chosen to be rich in hits. Some 14% of all compounds tested hit in one or more screens of this group. Unless noted, calls follow the shape of the dose curve; as a rule, active = well fitted curve in the direction sought with a large enough effect; inconclusive = small, poorly fitted or top-dose-only effect, or another doubt; inactive = no such curve, though single readings can be large; an effect the other way counts as inactive or inconclusive. % is scaled to controls: 0 for no effect and ±100 for the full control effect.

SMILES	Pf growth 48h	FBPA Giardia inh	Pf growth 96h	HCMV inh	Sm TGR block
O=C(Cn1ncc2c3ccccc3n(Cc3ccc(Cl)cc3)c2c1=O)NCCCN1CCCC1=O	-21%	-8%	13µM*	1	-14%
CC[n+]1c(/C=C(\C)SC)sc2ccccc21	0.29µM*	?	?	-31	2%
COc1ccc(/C=N/NC(=O)CC(=O)NCc2cccnc2)cc1	-3%	4%	-2%	-9	0%
CCOc1cc(CNC(=O)c2ccc3c(c2)NC(=O)C2CCCCN32)cc(OCC)c1OCC (centres undefined)	.	.	.	-10	6%
Cc1cc(C=O)c(O)cc1O	63%	8%	24%	?	1%
COc1ccc2nc(NC(=O)CN(C)S(=O)(=O)c3cccs3)sc2c1	-22%	-3%	?	-72*	1%
NC(=O)c1ccc(-c2ccc(Br)cc2)o1	?	-1%	-50%	52	40µM*
NNC(=O)c1c[nH]c2ccc(OCc3ccccc3)cc12	.	.	.	-31	.
Cc1ccc(N2C(=O)CC(Sc3nc4ccccc4o3)C2=O)cc1Cl (centres undefined)	32%	-8%	1%	31	13µM*
COc1ccc(NC(=O)c2cnc(N3CCCCC3)c3ccccc23)cc1Cl	.	.	.	-22	8%
COc1ccc(C(=O)N2CCCC(N3CCN(c4ccccc4F)CC3)C2)c(OC)n1 (centres undefined)	-3%	.	13µM*	-27	?
CNC(=O)CCn1nc(-c2ccccc2)c2ccccc2c1=O	27%	-4%	15µM*	47	0%
COc1ccc(CCc2nnc(NS(C)(=O)=O)s2)cc1	0%	-9%	-29%	-13	?
CCOC(=O)C[C@@H]1OC[C@H](Cc2ccccc2)N1S(=O)(=O)c1ccc(C)cc1	.	.	.	22	.
CCOC(=O)c1c(NC(=O)CCl)sc(CN(C)C)c1-c1ccccc1	13µM*	-3%	?	-6	16µM*
COC(=O)C1=C(C)NC(=O)NC1c1ccc(-c2ccc(Cl)cc2)o1 (centres undefined)	-15%	6%	?	?	14µM*
Cc1ccc(/C=C/C2=Cc3c(sc(NC(=O)CSc4n[nH]c(N)n4)c3C#N)C(C)(C)C2)o1	?	-18%	24%	.	2.5µM*
Cc1cccc(N2CCN(C(=O)c3c(C)nn(Cc4ccccc4Cl)c3C)CC2)c1C	.	-12%	7.4µM*	?	-6%
O=C(Nc1ccccc1Cl)C1C(c2ccccc2)C1(Cl)Cl (centres undefined)	5%	5%	17%	-21	6%
CC(=O)Nc1ccc2[nH]c3ccccc3c2c1	33%	-3%	31%	-3	2%
O=c1cc(CSc2ccccc2)[nH]c2ccccc12	10µM*	-15%	28%	?	6%
O=C1COc2ccc(C(=O)COC(=O)c3nc(Cl)ccc3Cl)cc2N1	8%	.	72%	-14	14µM*
C=C(C)COc1ccc(-c2[nH]ncc2-c2ccccc2)c(O)c1	10µM*	-1%	?	?	6%
CCn1cc(C(=O)NCCc2ccc(OC)c(OC)c2)c(=O)c2cc(S(=O)(=O)N3CCCCCC3)ccc21	.	.	.	16	9%
O=C(CN1CCCC1)N1c2ccccc2Sc2ccc(C(F)(F)F)cc21	?	-10%	2%	?	-8%
SMILES	Pf growth 48h	FBPA Giardia inh	Pf growth 96h	HCMV inh	Sm TGR block
O=C(NCCCN1CCCC1=O)c1cccc(S(=O)(=O)Nc2ccc(Br)cc2)c1	?	.	?	-40	-13%
CNC(=S)N(CCc1c(C)[nH]c2ccc(F)cc12)Cc1cccnc1	.	13%	0%	.	-13%
CCOC(=O)N1CCC(NC(=O)c2oc3c(c2C)-c2[nH]ncc2CC3)CC1	.	?	8.3µM*	13	6%
O=C(c1c(F)cccc1F)N1CCN(c2ccccc2F)CC1	6%	8%	-7%	35	16%
Cc1ccc(OCC(O)Cn2c(=N)n(Cc3ccccc3)c3ccccc32)cc1 (centres undefined)	.	0%	3.7µM*	-74*	-10%
COc1ccc(Cl)cc1N1C(=NC(=O)C2CCCCC2)SC2CS(=O)(=O)CC21 (centres undefined)	23%	7%	8%	-35	-24%
CCOC(=O)Cn1c(S(=O)(=O)Cc2ccccc2Cl)nc(-c2ccccc2)c1-c1ccccc1	9.3µM*	0%	2.6µM*	-32	7%
CCOc1ccc(/C=N/NC(=S)NC2CC3CC2C2C=CCC32)cc1 (centres undefined)	4.1µM*	2%	0.66µM*	27	12%
O=C(NCc1nc2ccccc2[nH]1)C1=C[C@H](C2CCCCC2)C[C@H](OCc2ccc(CO)cc2)O1	?	0%	?	-70*	0%
N=c1n(Cc2ccc(Cl)cc2)c2ccccc2n1CC(O)COc1ccccc1 (centres undefined)	?	1%	-11%	-102*	0%
Cc1ccc(SC(C)C(=O)NCC(C)C)cc1 (centres undefined)	15µM*	5%	-7%	14	4%
Oc1cc2c(cc1O)[C@H]1c3ccc(O)c(O)c3OC[C@@]1(O)C2	3.7µM*	?	6.6µM*	-34	2.2µM*
NN(Cc1ccccc1)C(=S)Nc1ccc(Cl)c(Cl)c1	12%	-11%	26%	-16	-1%
O=C1N(Cc2cccc(Cl)c2)C[C@@H]2C[C@@H](c3cccn3-c3cccnc3)N3CCC[C@@]123	9.3µM*	-2%	18%	-86*	0%
Cc1cc2cc(CN(Cc3ccc4c(c3)OCO4)Cc3nnnn3C3CCCC3)c(=O)[nH]c2cc1C	?	3%	52%	-38	3%
COc1ccc(OC)c(-c2cc(C(=O)N/N=C(\C)c3cccnc3)c3ccccc3n2)c1	1.5µM*	-8%	-103%	-16	-16%
CCC(C)(C)NC(=O)C(c1cccc(OC)c1)N(C(=O)CNC(=O)c1cccs1)c1cccnc1 (centres undefined)	?	5%	-16%	61	0%
COC[C@H]1O[C@@H](c2c(OC)cc(OC)cc2OC)[C@H](OC)[C@@H](OC)[C@@H]1OC	.	0%	.	.	.
CSc1nc(NS(=O)(=O)c2ccc(F)cc2F)nn1C	10%	.	12%	-8	-21%
CCOC(=O)/C(=C\C=C\c1ccccc1)NC(=O)c1ccccc1	21%	-2%	-8%	-28	-3%
Oc1ccc(CNc2ccccc2F)c2cccnc12	1.5µM*	15%	4.1µM*!	-89*	0.11µM*
CCOC(=O)c1cc(S(=O)(=O)Nc2ccc(OC(F)(F)F)cc2)[nH]n1	.	.	.	24	2%
Cc1c(CN2CCC(CO)(Cc3cccc(C(F)(F)F)c3)CC2)c2ccccc2n1C	3.7µM*	-1%	?	-99*	0%
Cc1ccc2nc3n(c(=O)c2c1)-c1ccccc1C(=O)NC3Cc1ccccc1 (centres undefined)	27%	.	6%	5	2%

Compound activity from PubChem BioAssay.
